# Experimental data: PubChem BioAssay (Tox21)
# “And” between values parts separate entries of the source, which are not always exact repeats. Equal entries are not always repeated. Results filed as inconclusive are left out. Entries that show only a call come without a potency. The source made the active and inactive calls. Unless noted, calls come from the whole dose curve; as a rule, active = well fitted curve in the direction sought with a large enough effect in the repeat runs; inconclusive = weak or mixed curves; inactive = no such curve, though single readings can be large; an effect the other way counts as inactive or inconclusive.
# What was measured:
# [1] = qHTS assay to identify aromatase inhibitors - cell viability counter screen (AID 743084);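 note: cells stimulated with testosterone during compound exposure; nearly all actives have a fitted effect of over 55% in size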; note: potency is the fitted concentration of half-maximal effect
# [2] = qHTS assay to identify small molecule that activate the aryl hydrocarbon receptor (AhR) signaling pathway - cell viability counter screen (AID 743086); note: nearly all actives have a fitted effect of over 45% in size; note: potency is the fitted concentration of half-maximal effect
# Procedure, shortened: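 HepG2-AhR-luc (HG2L7.5c1) cells, 4000/well, treated 24 h at 37 C with compound; viability measured as CellTiter-Fluor fluorescence after 30 min in the same wells as the luciferase read.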
# [3] = biological target: Peroxisome proliferator-activated receptor gamma (Homo sapiens) (UniProt P37231); assay: qHTS assay to identify small molecule agonists of the peroxisome proliferator-activated receptor gamma (PPARg) signaling pathway (AID 743094; active = well fitted activation curve with a large enough effect in the signal ratio in the repeat runs, not every such curve was filed as active; the % refers to the signal ratio)
# Peroxisome proliferator-activated receptor gamma (Homo sapiens), sequence (P37231 whole entry, looked up): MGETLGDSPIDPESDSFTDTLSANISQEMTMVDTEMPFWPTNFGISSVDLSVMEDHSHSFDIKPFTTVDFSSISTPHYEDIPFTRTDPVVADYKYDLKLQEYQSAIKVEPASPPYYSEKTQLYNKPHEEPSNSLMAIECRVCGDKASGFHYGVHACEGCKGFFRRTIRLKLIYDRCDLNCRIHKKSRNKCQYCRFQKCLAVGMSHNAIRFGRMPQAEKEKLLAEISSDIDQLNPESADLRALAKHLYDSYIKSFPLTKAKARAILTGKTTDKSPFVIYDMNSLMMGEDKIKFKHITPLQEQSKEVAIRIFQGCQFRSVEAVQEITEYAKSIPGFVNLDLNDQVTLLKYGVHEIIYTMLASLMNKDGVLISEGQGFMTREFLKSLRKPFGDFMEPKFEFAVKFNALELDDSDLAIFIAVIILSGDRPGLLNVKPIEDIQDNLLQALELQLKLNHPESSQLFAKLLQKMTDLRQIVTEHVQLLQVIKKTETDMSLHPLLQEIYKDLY
# Procedure, shortened: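 Reporter activation was scored by fluorescence of cleaved LiveBLAzer B/G substrate (1 h, room temperature) in PPARg-bla HEK293H cells previously treated 17 h at 37C with DMSO-dissolved compounds.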
# [4] = qHTS assay for small molecule agonists of the antioxidant response element (ARE) signaling pathway - cell viability counter screen (AID 743203; calls by dose curve; note: nearly all actives have a fitted effect of over 55% in size; note: potency is the fitted concentration of half-maximal effect)
# Procedure, shortened: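 Viability counter screen: stably transfected ARE-bla HepG2 line, 16 hrs compound exposure at 37C/5% CO2, ATP-based CellTiter-Glo luminescence measured in the reporter wells.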
# [5] = qHTS assay for small molecule activators of the heat shock response signaling pathway - cell viability counter screen (AID 743209); note: nearly all actives have a fitted effect of over 50% in size; note: potency is the fitted concentration of half-maximal effect
# Procedure, shortened: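 Viability of HSE-bla HeLa cells is measured with CellTiter-Glo in the wells already used for the reporter read. Compound exposure lasts 5 h at 37 C, and luminescence is read after 30 min at room temperature.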
# [6] = qHTS assay to identify small molecule agonists of the peroxisome proliferator-activated receptor delta (PPARd) signaling pathway - cell viability counter screen (AID 743211); note: nearly all actives have a fitted effect of over 55% in size; note: potency is the fitted concentration of half-maximal effect
# Procedure, shortened: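 PPARd-bla HEK293H cells (3000/well) were pre-incubated 5 h at 37 C, then exposed to compound for 17 h at 37 C. After 2 h with LiveBLAzer substrate, CellTiter-Glo was added to the same wells; luminescence read after 30 min at room temperature.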
# [7] = biological target: Peroxisome proliferator-activated receptor delta (Homo sapiens) (UniProt Q03181); assay: qHTS assay to identify small molecule agonists of the peroxisome proliferator-activated receptor delta (PPARd) signaling pathway (AID 743212; calls by dose curve)
# Peroxisome proliferator-activated receptor delta (Homo sapiens), sequence (Q03181 whole entry, looked up): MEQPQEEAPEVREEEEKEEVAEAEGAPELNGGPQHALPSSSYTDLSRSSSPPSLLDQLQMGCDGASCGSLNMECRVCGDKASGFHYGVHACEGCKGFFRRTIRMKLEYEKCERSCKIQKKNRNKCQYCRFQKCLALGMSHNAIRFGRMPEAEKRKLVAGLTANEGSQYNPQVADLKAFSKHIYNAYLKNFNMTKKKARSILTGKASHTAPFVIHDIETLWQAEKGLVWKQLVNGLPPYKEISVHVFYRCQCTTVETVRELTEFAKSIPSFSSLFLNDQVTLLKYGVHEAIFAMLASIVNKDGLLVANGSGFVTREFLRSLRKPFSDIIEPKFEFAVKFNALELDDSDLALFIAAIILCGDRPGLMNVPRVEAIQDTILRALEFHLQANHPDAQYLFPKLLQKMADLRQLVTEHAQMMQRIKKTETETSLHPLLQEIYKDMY
# Procedure, shortened: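 Read-out: beta-lactamase FRET fluorescence after 2 h room-temperature incubation with LiveBLAzer B/G substrate. Cells were HEK293H carrying a UAS-bla reporter for PPARd, treated at 37 C with DMSO-dissolved compounds.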
# [8] = biological target: Peroxisome proliferator-activated receptor delta (Homo sapiens) (UniProt Q03181); assay: qHTS assay to identify small molecule antagonists of the peroxisome proliferator-activated receptor delta (PPARd) signaling pathway (AID 743215; active = well fitted inhibition curve with a large enough effect in the signal ratio in the repeat runs, not every such curve was filed as active; the % refers to the signal ratio;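 note: cells stimulated with agonist L165041 at 300 nM final during compound exposure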; note: potency is the fitted concentration of half-maximal effect)
# Procedure, shortened: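 Plated HEK293H PPARd-bla cells rested 5 h at 37 C and 5% CO2. Compound, then agonist L165041 at 300 nM final, was added; 17 h at 37 C followed. Substrate loading, 2 h room temperature, fluorescence measured.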
# [9] = qHTS assay to identify small molecule antagonists of the farnesoid-X-receptor (FXR) signaling pathway - cell viability counter screen (AID 743221; active = well fitted cell-killing curve with a large enough effect in the repeat runs, not every such curve was filed as active; note: nearly all actives have a fitted effect of over 50% in size; note: potency is the fitted concentration of half-maximal effect)
# Procedure, shortened: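 GeneBLAzer FXR-UAS-bla HEK 293T cells, compound plus chenodeoxycholic acid (50 uM final), 16 h at 37 C. CellTiter-Glo added to the same wells after the beta-lactamase read; luminescence read after 30 min at room temperature as viability.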
# [10] = biological target: Aryl hydrocarbon receptor (Homo sapiens) (UniProt P35869); assay: qHTS assay to identify small molecule that activate the aryl hydrocarbon receptor (AhR) signaling pathway (AID 743085); note: nearly all actives have a fitted effect of over 15% in size; note: potency is the fitted concentration of half-maximal effect;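 for activation: HG2L7.5c1 human HepG2 liver cells with stably integrated DRE-driven firefly reporter; series mostly up to about 70 µM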
# Aryl hydrocarbon receptor (Homo sapiens), sequence (P35869 whole entry, looked up): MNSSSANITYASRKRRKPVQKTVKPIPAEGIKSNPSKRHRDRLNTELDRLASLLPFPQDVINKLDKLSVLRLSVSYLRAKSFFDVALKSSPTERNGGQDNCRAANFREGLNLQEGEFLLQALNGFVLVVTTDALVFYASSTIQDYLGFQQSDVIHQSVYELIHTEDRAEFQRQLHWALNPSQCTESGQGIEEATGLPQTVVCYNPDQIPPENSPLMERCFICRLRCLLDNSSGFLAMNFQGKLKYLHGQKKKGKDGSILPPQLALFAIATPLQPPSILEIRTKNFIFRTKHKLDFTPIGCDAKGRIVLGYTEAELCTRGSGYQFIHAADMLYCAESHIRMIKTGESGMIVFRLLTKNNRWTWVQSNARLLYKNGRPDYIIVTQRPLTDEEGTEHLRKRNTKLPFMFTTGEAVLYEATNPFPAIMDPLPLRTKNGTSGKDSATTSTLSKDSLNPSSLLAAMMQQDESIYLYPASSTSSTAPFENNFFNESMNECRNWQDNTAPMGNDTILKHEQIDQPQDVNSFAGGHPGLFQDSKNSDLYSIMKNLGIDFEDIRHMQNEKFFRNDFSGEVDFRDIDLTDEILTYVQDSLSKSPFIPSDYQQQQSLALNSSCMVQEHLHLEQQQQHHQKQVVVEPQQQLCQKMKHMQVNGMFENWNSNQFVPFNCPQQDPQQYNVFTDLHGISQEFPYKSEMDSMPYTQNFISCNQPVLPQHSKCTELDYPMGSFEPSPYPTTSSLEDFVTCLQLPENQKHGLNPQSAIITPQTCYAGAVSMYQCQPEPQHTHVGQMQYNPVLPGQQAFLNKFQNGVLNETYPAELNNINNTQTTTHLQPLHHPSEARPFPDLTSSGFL
# Procedure, shortened: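 HepG2 cells stably carrying a 20-DRE firefly luciferase reporter (HG2L7.5c1) treated with compound for 24 hr at 37C. Luciferase read by ONE-Glo luminescence, with CellTiter-Fluor viability read first.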
# [11] = biological target: Peroxisome proliferator-activated receptor gamma (Homo sapiens) (UniProt P37231); assay: qHTS assay to identify small molecule antagonists of the peroxisome proliferator-activated receptor gamma (PPARg) signaling pathway (AID 743191; calls by dose curve; note: nearly all actives have a fitted effect of over 30% in size; note: potency is the fitted concentration of half-maximal effect)
# Procedure, shortened: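 GeneBLAzer PPARg UAS-bla HEK293H cells, 5 h post-plating, exposed to compounds 17 h at 37C. LiveBLAzer B/G FRET substrate added for 1 h at room temperature; beta-lactamase reporter read by fluorescence intensity.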
# [12] = qHTS assay to identify small molecule antagonists of the peroxisome proliferator-activated receptor gamma (PPARg) signaling pathway - cell viability counter screen (AID 743194); note: nearly all actives have a fitted effect of over 55% in size; note: potency is the fitted concentration of half-maximal effect
# Procedure, shortened: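 Cytotoxicity counter screen in PPARg-bla HEK293H cells, same wells as reporter assay. Compounds plus 50 nM rosiglitazone (final) for 17 h at 37 C, then viability read by CellTiter-Glo luminescence.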
# [13] = qHTS assay for small molecule activators of the heat shock response signaling pathway (AID 743210; active = well fitted activation curve with a large enough effect in the signal ratio in the repeat runs, with a control signal flat, not every such curve was filed as active; the % refers to the signal ratio;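 note: HeLa cells with beta-lactamase reporter driven by heat shock elements; series mostly up to about 63 µM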)
# Procedure, shortened: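 Beta-lactamase reporter read-out: FRET substrate fluorescence after 2.5 h at RT, following 5 h compound treatment at 37 C of HeLa cells carrying HSE-driven bla reporter; quantitative HTS format.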
# [14] = qHTS assay for small molecule agonists of the antioxidant response element (ARE) signaling pathway (AID 743202; active = well fitted activation curve with a large enough effect in the signal ratio in the repeat runs, not every such curve was filed as active; the % refers to the signal ratio)
# Procedure, shortened: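 HepG2 ARE-bla reporter line, 2,000 cells/well; 5 h preincubation 37 C/5% CO2; compound (DMSO) 16 h 37 C; B/G FRET substrate 2 h RT; fluorescence intensity.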
# [15] = qHTS assay to identify small molecule antagonists of the peroxisome proliferator-activated receptor delta (PPARd) signaling pathway - cell viability counter screen (AID 743213); note: nearly all actives have a fitted effect of over 50% in size; note: potency is the fitted concentration of half-maximal effect
# Procedure, shortened: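 In this counter screen, HEK293H cells carrying a UAS-beta-lactamase reporter are co-treated with test compounds and 300 nM L165041 (final) for 17 h at 37 C; cell viability is quantified by CellTiter-Glo luminescence.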
# [16] = qHTS assay to identify small molecule agonists of the farnesoid-X-receptor (FXR) signaling pathway - cell viability counter screen (AID 743218); note: nearly all actives have a fitted effect of over 45% in size; note: potency is the fitted concentration of half-maximal effect
# Procedure, shortened: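 Viability of FXR-bla HEK 293T cells is measured by ATP-based CellTiter-Glo luminescence following 16 h compound treatment at 37 C and a prior 2 h room-temperature beta-lactamase substrate step.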
# [17] = biological target: Vitamin D3 receptor (Homo sapiens) (UniProt P11473); assay: qHTS assay to identify small molecule antagonists of the vitamin D receptor (VDR) signaling pathway (AID 743223; active = well fitted inhibition curve with a large enough effect in the signal ratio in the repeat runs, not every such curve was filed as active; the % refers to the signal ratio; note: potency is the fitted concentration of half-maximal effect)
# Vitamin D3 receptor (Homo sapiens), sequence (P11473 whole entry, looked up): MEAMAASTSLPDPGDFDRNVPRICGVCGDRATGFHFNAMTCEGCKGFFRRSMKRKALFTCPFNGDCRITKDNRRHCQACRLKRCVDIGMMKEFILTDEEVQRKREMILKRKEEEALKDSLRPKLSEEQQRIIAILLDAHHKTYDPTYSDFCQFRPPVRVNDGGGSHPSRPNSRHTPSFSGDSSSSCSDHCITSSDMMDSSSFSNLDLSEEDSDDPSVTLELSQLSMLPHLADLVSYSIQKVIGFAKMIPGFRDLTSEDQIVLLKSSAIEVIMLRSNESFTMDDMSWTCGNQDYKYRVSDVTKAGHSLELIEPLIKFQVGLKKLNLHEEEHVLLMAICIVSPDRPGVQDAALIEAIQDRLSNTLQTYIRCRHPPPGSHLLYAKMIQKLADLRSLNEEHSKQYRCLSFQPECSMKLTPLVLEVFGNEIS
# Procedure, shortened: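 VDR-bla cells were treated with compound plus 3 nM final 1alpha,25-dihydroxyvitamin D3 for 16 h at 37C. Beta-lactamase reporter read by B/G FRET substrate fluorescence after 2 h at room temperature. qHTS format.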
# [18] = biological target: Bile acid receptor (Homo sapiens) (UniProt Q96RI1); assay: qHTS assay to identify small molecule antagonists of the farnesoid-X-receptor (FXR) signaling pathway (AID 743217; active = well fitted inhibition curve with a large enough effect in the signal ratio in the repeat runs, not every such curve was filed as active; the % refers to the signal ratio)
# Bile acid receptor (Homo sapiens), sequence (Q96RI1 whole entry, looked up): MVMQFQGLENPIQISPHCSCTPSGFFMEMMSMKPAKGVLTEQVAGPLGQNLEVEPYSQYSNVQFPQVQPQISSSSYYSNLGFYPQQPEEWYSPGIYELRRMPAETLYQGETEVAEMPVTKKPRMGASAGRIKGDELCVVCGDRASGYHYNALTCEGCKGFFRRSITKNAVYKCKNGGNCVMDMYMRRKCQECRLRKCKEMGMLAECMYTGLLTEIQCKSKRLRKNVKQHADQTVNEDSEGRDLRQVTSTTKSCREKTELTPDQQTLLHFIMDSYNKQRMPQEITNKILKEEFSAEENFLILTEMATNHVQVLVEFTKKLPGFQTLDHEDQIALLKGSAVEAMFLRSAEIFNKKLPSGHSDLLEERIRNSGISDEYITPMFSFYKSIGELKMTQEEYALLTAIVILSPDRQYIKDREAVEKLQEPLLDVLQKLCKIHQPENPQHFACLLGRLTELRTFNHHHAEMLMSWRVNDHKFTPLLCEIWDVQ
# Procedure, shortened: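 Screen of the Tox21 10K library in quantitative HTS format using FXR-UAS-bla HEK 293T reporter cells. Agonist chenodeoxycholic acid, 50 uM final, added with compounds; 16 h incubation at 37 °C; beta-lactamase FRET fluorescence measured.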
# [19] = biological target: Bile acid receptor (Homo sapiens) (UniProt Q96RI1); assay: qHTS assay to identify small molecule agonists of the farnesoid-X-receptor (FXR) signaling pathway (AID 743220; active = well fitted activation curve with a large enough effect in the signal ratio in the repeat runs, not every such curve was filed as active; the % refers to the signal ratio; note: potency is the fitted concentration of half-maximal effect)
# Procedure, shortened: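 FXR-UAS-bla HEK 293T cells carrying a UAS-driven beta-lactamase reporter were plated for 5 h at 37C/5% CO2, then exposed to DMSO-dissolved Tox21 10K compounds for 16 h at 37C. A LiveBLAzer B/G FRET substrate was loaded for 2 h at room temperature before fluorescence reading.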
# [20] = biological target: Vitamin D3 receptor (Homo sapiens) (UniProt P11473); assay: qHTS assay to identify small molecule agonists of the vitamin D receptor (VDR) signaling pathway (AID 743222; calls by dose curve)
# Procedure, shortened: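 Fluorescence from cleaved LiveBLAzer B/G FRET substrate served as readout. VDR-bla cells had been treated 16 h at 37C with test compounds in DMSO, following a 4 h settling period, and substrate was loaded for 2 h at RT.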
compound,measurement,setting,value
CCCCCCC(C)Nc1ccc(Nc2ccccc2)cc1 (centres undefined),Potency,[1],inactive
same,Potency,[2],inactive
same,Potency,[3],inactive
same,Potency,[4],inactive
same,Potency,[5],49 µM (active)
same,Potency,[6],43.6 µM (active)
same,outcome,[7],inactive
same,Potency,[8],49 µM (active)
same,Potency,[9],49 µM (active)
Cc1ccc(N)cc1O,Potency,[10],15.7 µM (active)
same,Potency,[2],61.1 µM (active)
same,Potency,[11],49 µM (active)
same,Potency,[12],inactive
same,Potency,[4],inactive
same,Potency,[13],inactive
same,Potency,[9],inactive
NCCCC(O)(P(=O)(O)O)P(=O)(O)O,Potency,[1],inactive
same,Potency,[2],inactive
same,Potency,[12],inactive
same,Potency,[14],inactive
same,Potency,[5],inactive
same,Potency,[6],inactive
same,Potency,[15],inactive
same,Potency,[16],inactive
same,Potency,[9],inactive
same,Potency,[17],inactive
O=C(c1ccccc1)c1cc(Cl)ccc1O,Potency,[1],inactive
same,Potency,[2],inactive
same,Potency,[3],inactive
same,Potency,[11],inactive
same,Potency,[12],inactive
same,Potency,[4],inactive
same,Potency,[5],inactive
same,Potency,[13],inactive
same,Potency,[6],inactive
same,Potency,[15],inactive
same,Potency,[18],inactive
same,Potency,[16],inactive
same,Potency,[19],inactive
same,Potency,[9],inactive
same,Potency,[20],inactive
CCCN(CCc1cccs1)[C@H]1CCc2c(O)cccc2C1,Potency,[1],inactive
same,Potency,[2],inactive
same,Potency,[3],inactive
same,Potency,[12],inactive
same,Potency,[14],inactive
same,Potency,[4],inactive
same,Potency,[5],inactive
same,Potency,[13],inactive
same,outcome,[7],inactive
same,Potency,[8],inactive
same,Potency,[9],inactive
CNCC[C@H](Oc1cccc2ccccc12)c1cccs1,Potency,[10],11.9 µM (active)
same,Potency,[2],inactive
same,Potency,[12],11.9 µM (active)
same,Potency,[4],6.68 µM (active)
same,Potency,[5],29.8 µM (active)
same,Potency,[6],6.68 µM (active)
same,Potency,[15],5.31 µM (active)
same,Potency,[16],6.68 µM (active)
same,Potency,[9],11.9 µM (active)
CC(C)c1ccc(O)c(C(C)C)c1,Potency,[10],inactive
same,Potency,[2],inactive
same,Potency,[3],inactive
same,Potency,[12],inactive
same,Potency,[5],inactive
same,outcome,[7],inactive
same,Potency,[8],inactive
same,Potency,[16],inactive
same,Potency,[20],inactive
Cc1c(-c2ccc(O)cc2)n(Cc2ccc(OCCN3CCCCCC3)cc2)c2ccc(O)cc12,Potency,[1],inactive
same,Potency,[12],29.8 µM (active)
same,Potency,[5],inactive
same,Potency,[6],26.6 µM (active)
same,Potency,[15],26.6 µM (active)
same,Potency,[16],29.8 µM (active)
same,Potency,[9],29.8 µM (active)
CC(C(O)c1ccccc1)N(C)CCOC(c1ccccc1)c1ccccc1 (centres undefined),Potency,[10],inactive
same,Potency,[2],inactive
same,Potency,[11],inactive
same,Potency,[12],inactive
same,Potency,[13],inactive
same,Potency,[6],29.8 µM (active)
same,Potency,[8],inactive
same,Potency,[16],15 µM (active)
same,Potency,[19],inactive
same,Potency,[20],inactive
same,Potency,[17],inactive
COc1ccccc1OCCNCC(O)COc1cccc2[nH]c3ccccc3c12 (centres undefined),Potency,[10],21.1 µM (active)
same,Potency,[2],inactive
same,Potency,[3],inactive
same,Potency,[5],inactive
same,Potency,[13],inactive
same,Potency,[6],23.7 µM (active)
same,Potency,[16],26.6 µM (active)
same,Potency,[19],inactive
same,Potency,[20],inactive
CN1[C@@H]2CC[C@H]1CC(OC(=O)C(CO)c1ccccc1)C2 (some centres undefined),Potency,[1],inactive
same,Potency,[2],inactive
same,Potency,[12],inactive
same,Potency,[5],inactive
same,Potency,[6],inactive
same,Potency,[15],inactive
same,Potency,[16],inactive
same,Potency,[9],inactive
Cc1cc(Nc2ccc(O)cc2)ccc1N,Potency,[1],24.2 µM (active)
same,Potency,[12],12.2 µM (active)
same,Potency,[5],inactive
same,Potency,[6],inactive
same,outcome,[7],inactive
same,Potency,[8],inactive
same,Potency,[19],inactive
same,Potency,[9],inactive
same,Potency,[17],inactive
CNC(=S)NN,Potency,[10],inactive
same,Potency,[2],19.3 µM (active)
same,Potency,[3],inactive
same,Potency,[11],inactive
same,Potency,[12],inactive
same,Potency,[5],24.5 µM (active)
same,Potency,[6],12.3 µM (active)
same,Potency,[15],11 µM (active)
same,Potency,[16],inactive
same,Potency,[17],17.4 µM (active)
CCOC(=O)N1CCC(=C2c3ccc(Cl)cc3CCc3cccnc32)CC1,Potency,[1],inactive
same,Potency,[12],49 µM (active) and 26.6 µM (active)
same,Potency,[4],30.6 µM (active)
same,Potency,[5],inactive
same,Potency,[6],27.5 µM (active) and 29.8 µM (active)
same,Potency,[16],21.9 µM (active)
same,Potency,[19],inactive
same,Potency,[20],inactive
Clc1ccc(C(Cn2ccnc2)OCc2c(Cl)cccc2Cl)c(Cl)c1 (centres undefined),Potency,[1],inactive
same,Potency,[2],inactive
same,Potency,[3],inactive
same,Potency,[6],26.6 µM (active)
same,Potency,[16],21.1 µM (active)
same,Potency,[19],10.6 µM (active)
same,Potency,[9],26.6 µM (active)
